Screens from PubChem.
Only some compounds are listed: those with a hit (about 3.5% of all), similar ones and a draw of the others.
RE007 growth inh = qHTS Assay for Inhibitors of the HIV-1 protein Vpr | hit rate 0.21% among 360,000 | Potency, µM (top dose mostly 92.2 µM), without a hit: top-dose activity change, negative = less growth, most hits filed as inhibitors | AID 651644, 2012 | S. pombe RE007 Vpr strain, BacTiter-Glo ATP luminescence, 24 h; active = well fitted falling curve with a large enough effect; inconclusive = small, poorly fitted or top-dose-only effect; inactive = no such curve, though single readings can be large or run the other way; also: % is scaled to controls: 0 for no effect and ±100 for the full control effect; nearly all actives have a fitted effect of over 50% in size
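Fission yeast strain RE007, carrying one chromosomally integrated HIV-1 vpr copy, was seeded at OD 0.01 in PMG+AL medium with 23 nL pinned compound. After 24 h at 30 °C and 99% humidity, viability was read by BacTiter-Glo luminescence.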
NS1 function inh = qHTS Assay for Inhibitors of Influenza NS1 Protein Function; Potency, µM (highest dose often 46.1 µM), for inactives: top-dose activity, positive = more growth; hit rate 0.4% among 270,000; AID 2326, 2010; calls by dose curve; also: actives are rising curves; nearly all actives have a fitted effect of over 50% in size
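Recovery from NS1-induced slow growth read by OD600 in budding yeast switched to galactose assay medium (pH 6.0, -URA) at 1:100 dilution. Compound 23 nl per well; the matching strain lacking NS1 serves as control.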
Sm TGR inh = qHTS Assay for the Inhibitors of Schistosoma Mansoni Peroxiredoxins | Schistosoma mansoni thioredoxin glutathione reductase (TGR), Q962Y6 | purified TGR, DTNB reduction, TNB absorbance 405 nm | Potency, µM (doses to about 114 µM), inactives show at the highest dose activity change, negative = inhibition, actives largely listed as inhibitors | hit rate 3% among 360,000 | AID 485364, 2010; also: % is scaled to controls: 0 for no effect and ±100 for the full control effect; nearly all actives have a fitted effect of over 60% in size
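TGR 20 nM + NADPH 100 uM (dispensed conc.), cpd preinc 15 min RT; start with NADPH (500 uM addition) then DTNB (15 mM addition). Kinetic TNB absorbance, 405 nm filter. Four-parameter Hill fit across titration.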
LmPK inhibitor = qHTS Assay for Inhibitors of Leishmania Mexicana Pyruvate Kinase (LmPK). hit rate 0.37% among 290,000. Potency, µM (highest dose often 57.5 µM), for inactives: top-dose activity change, negative = inhibition, hits mostly inhibitors. Q27686. purified LmPK, Kinase-Glo ATP luminescence, 1 h; also: % is scaled to controls: 0 for no effect and ±100 for the full control effect
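Screened at intermediate enzyme activity to detect both inhibitors and activators: LmPK at 0.1 nM, with a 0.5 nM enzyme column as activation reference. PEP 0.5 mM, ADP 0.1 mM; ATP detected by luminescence after 1 h.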
Tb PYK inh = qHTS of Trypanosoma Brucei Inhibitors. pyruvate kinase (Trypanosoma brucei), Q57TT1. TbPYK enzyme, Kinase-Glo Plus ATP luminescence, 45 min. Potency, µM (highest dose often 76.8 µM), inactives show at the top dose activity, negative = inhibition, usual class: inhibitors. hit rate 0.12% among 410,000; also: % is scaled to controls: 0 for no effect and ±100 for the full control effect; nearly all actives have a fitted effect of over 50% in size
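Assay buffer: 50 mM TEA pH 7.2, 100 mM KCl, 10 mM MgCl2, 0.05% BSA, 0.01% Tween-20. Pyruvate kinase from T. brucei plus substrate met compound, then ADP (130 uM final). Luminescence was read post 45 min RT.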
Giardia FBPA inh = qHTS Assay for Inhibitors of Fructose-1,6-bisphosphate Aldolase from Giardia Lamblia | purified Giardia FBPA | Potency, µM (titrated, usually from 59.6 µM), inactives show at the highest dose activity, negative = inhibition, actives largely listed as inhibitors | hit rate 0.71% among 290,000; also: % is scaled to controls: 0 for no effect and ±100 for the full control effect; nearly all actives have a fitted effect of over 55% in size
Target sequence (A8B2U2 whole entry, looked up): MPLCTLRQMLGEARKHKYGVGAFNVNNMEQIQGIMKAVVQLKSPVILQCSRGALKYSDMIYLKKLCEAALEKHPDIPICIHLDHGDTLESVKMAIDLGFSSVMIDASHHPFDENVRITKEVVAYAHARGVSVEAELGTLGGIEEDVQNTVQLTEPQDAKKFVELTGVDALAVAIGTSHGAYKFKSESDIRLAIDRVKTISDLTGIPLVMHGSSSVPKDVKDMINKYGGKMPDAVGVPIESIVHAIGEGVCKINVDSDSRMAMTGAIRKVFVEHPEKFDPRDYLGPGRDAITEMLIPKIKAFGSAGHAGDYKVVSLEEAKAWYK
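40 nM FBPA preincubated 10 min at RT with compound (up to 57.5 uM final), then substrate plus GAPDH/TPI/NAD/arsenate coupling and diaphorase/resazurin added. Fluorescence read after 20 min at RT, 525/598 nm.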
* = called active by the depositor; ? = inconclusive; . = no result given; [ ] = dose if it differs, or a comment. Unless noted, calls follow the shape of the dose curve; as a rule, active = well fitted curve in the direction sought with a large enough effect; inconclusive = small, poorly fitted or top-dose-only effect, or another doubt; inactive = no such curve, though single readings can be large; an effect the other way counts as inactive or inconclusive. Potency is read from the fitted curve at half-maximal effect.

SMILES | RE007 growth inh | NS1 function inh | Sm TGR inh | LmPK inhibitor | Tb PYK inh | Giardia FBPA inh
COc1cc(OC)c2c(c1C(CCN1CCCC(C)C1)c1ccc(N(C)C)cc1)OC(=O)CC2c1ccc(N(C)C)cc1 (stereo not drawn) | . | . | . | . | . | -5%
O=C(COc1ccccc1[N+](=O)[O-])N/N=C/C=C/c1ccco1 | -5% | -2% | 35µM* | -1% | -19% | .
O=C(CSCc1ccc(Cl)cc1)N/N=C/c1ccccc1 | 47% | -8% | 3% | -1% | -1% | 18µM*
Cc1cc(C)c2c(CN3CCCCC3)cc(=O)oc2c1 | -12% | 4% | 34% | -9% | 1% | 4%
O=C(c1ccc2c3n(nc2c1)-c1ccccc1CO3)N1CCOCC1 | ? | 2% | -1% | 14µM* | 18µM* | 0%
O=C(O)CCc1ccc(-c2ccc(Cl)cc2)o1 | -11% | -151% | 5µM* | -9% | ? | 9%
O=C(CSc1nc2scc(-c3ccco3)c2c(=O)n1-c1ccccc1)NCC1CCCO1 (stereo not drawn) | 26%[3.69 µM] | -26% | 3.2µM* | -4% | . | -22%
COc1ccc(-n2nnnc2S(=O)(=O)CC(=O)N2CCCCC2)cc1 | -2% | -155% | 10µM* | 5% | -4% | 5%
COc1ccc(C2=CC3=C(Br)C(=O)C(C)(OC(=O)c4ccco4)C(=O)C3=CO2)cc1 (stereo not drawn) | ? | -56% | 5µM* | -14% | -16% | ?
O=C(O)CCc1ccc(-c2ccccc2)n1-c1cccc(Br)c1 | . | . | 16µM* | . | -10% | .
CCCCCCC(O)C/C=C\CCCCCCCC(=O)O (stereo not drawn) | . | . | . | . | 5% | .
N#Cc1ccc(CN2CCCC3(CCN(C(=O)c4cnccn4)CC3)C2)cc1 | . | . | . | . | -1% | 1%
Cc1cccc(-c2nc(CS(=O)CC(=O)NC3CCCC(C)C3C)c(C)o2)c1 (stereo not drawn) | -4% | -17% | 5µM* | -1% | 3% | -9%
COc1ccc(-n2cc(CNCCCN3CCCC3=O)c(-c3ccccc3Cl)n2)cc1 | -5% | -1% | 45µM* | 2% | -9% | 2%
COc1ccc(Cl)c(Cn2c(NCCN)nc3c2c(=O)n(C)c(=O)n3C)c1 | . | . | 1% | . | -2% | .
COc1ccc(NC(=O)CSC2CC(=O)N(c3ccc4c(c3)OCCO4)C2=O)cc1 (stereo not drawn) | 18% | -14% | 45µM* | -1% | -2% | 0%
Cc1cc(C)c(NC(=O)CN2C(=O)CCSc3ccc(S(=O)(=O)N4CCCC4)cc32)c(C)c1 | . | . | -1% | . | -5% | .
COC(=O)c1scc(-c2ccc(C)cc2)c1S(=O)(=O)N1CCN(c2ccc(C)cc2C)CC1 | . | . | 1% | . | -1% | .
CC(C)c1ccc(CN(C(=O)C2COc3ccccc3O2)C2CCS(=O)(=O)C2)cc1 (stereo not drawn) | 16% | -106% | 1% | 1% | 1% | -3%
O=C1NN(c2ccccc2)C(=O)C1=Cc1ccccc1O | 135% | . | . | . | -2% | .
Cc1ccsc1/C=N/NC(=S)NCc1ccccc1 | 3% | . | 8% | -4% | -6% | 16%
COc1ccc(NC(=O)CSc2nc(-c3cccc(C)c3)[nH]c2-c2ccccc2)cc1OC | . | . | ? | . | -16% | .
COc1ccc(C(=O)NCC(c2ccco2)S(=O)(=O)c2cccs2)cc1 (stereo not drawn) | . | . | 8.9µM* | . | -1% | .
O=C(NCCc1ccccc1)c1ccc(CS(=O)(=O)Cc2ccccc2Cl)o1 | . | . | 50µM* | . | -2% | .
COc1ccc(-n2c(CCC(=O)O)ccc2-c2ccc(F)cc2)c(OC)c1 | 8% | 3% | 45µM* | 4% | -4% | -8%
